From article PMC4336329 (PLoS ONE, 2015)
About 14,000 (4.5%) of roughly 310,000 compounds showed an effect of 50% or more. The effect is printed as a negative number. The entries come from a sample that favours strong results as a whole.

target: human ether-à-go-go-related gene (hERG) potassium channel (human, UniProt Q12809); assay: primary screen, population patch clamp on CHO cells stably expressing hERG; higher = less effect of the substance
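Also: peak tail current of the secondary pulse compared with the same well before compound.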

Chain of human ether-à-go-go-related gene (hERG) potassium channel (Q12809 whole entry, looked up): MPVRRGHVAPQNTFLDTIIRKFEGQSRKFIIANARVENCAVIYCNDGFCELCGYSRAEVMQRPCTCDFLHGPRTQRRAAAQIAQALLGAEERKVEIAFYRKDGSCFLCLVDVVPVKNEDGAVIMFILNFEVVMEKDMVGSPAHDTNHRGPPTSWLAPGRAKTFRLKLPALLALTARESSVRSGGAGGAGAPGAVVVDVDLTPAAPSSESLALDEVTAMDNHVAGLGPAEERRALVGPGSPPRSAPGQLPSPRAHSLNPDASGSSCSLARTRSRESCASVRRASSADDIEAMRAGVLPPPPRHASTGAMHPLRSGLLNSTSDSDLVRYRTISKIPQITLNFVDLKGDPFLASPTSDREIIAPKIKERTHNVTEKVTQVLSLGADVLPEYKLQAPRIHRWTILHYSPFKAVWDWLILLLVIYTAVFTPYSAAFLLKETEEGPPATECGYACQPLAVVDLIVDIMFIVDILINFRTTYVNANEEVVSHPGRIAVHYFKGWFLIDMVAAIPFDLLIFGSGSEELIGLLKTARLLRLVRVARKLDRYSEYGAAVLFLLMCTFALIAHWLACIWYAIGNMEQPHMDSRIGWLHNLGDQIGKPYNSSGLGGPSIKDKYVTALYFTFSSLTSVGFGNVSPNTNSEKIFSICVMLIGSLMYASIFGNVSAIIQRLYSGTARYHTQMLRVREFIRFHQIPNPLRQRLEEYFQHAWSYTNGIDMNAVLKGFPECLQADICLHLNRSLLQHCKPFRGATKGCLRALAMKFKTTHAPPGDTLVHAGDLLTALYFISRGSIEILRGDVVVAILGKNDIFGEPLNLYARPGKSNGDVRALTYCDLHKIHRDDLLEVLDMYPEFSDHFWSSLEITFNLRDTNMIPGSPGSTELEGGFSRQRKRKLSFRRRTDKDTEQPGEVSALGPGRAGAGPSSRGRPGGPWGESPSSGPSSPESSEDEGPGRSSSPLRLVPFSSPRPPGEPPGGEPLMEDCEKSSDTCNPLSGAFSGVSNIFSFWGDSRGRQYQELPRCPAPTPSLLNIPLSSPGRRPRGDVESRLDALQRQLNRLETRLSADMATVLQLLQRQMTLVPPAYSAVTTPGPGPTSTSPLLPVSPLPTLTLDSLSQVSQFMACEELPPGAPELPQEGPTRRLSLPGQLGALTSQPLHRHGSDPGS

Structure (SMILES)	hERG current change (%, negative = inhibition) at 10uM [%]
CCOc1cccc(CN2CCCC(C(=O)c3cccc(C(F)(F)F)c3)C2)c1O (centres unmarked)	-67.9
O=C(c1cccc([N+](=O)[O-])c1)c1ccc2c(c1)OCCOCCOCCO2	-52.8
O=C(NNc1cc(Cl)ccc1Cl)c1cccs1	7.63
Cc1ccc(-n2cc(CNCCCn3ccnc3C)c(-c3ccc(F)cc3)n2)cc1	-71.7
COC(=O)c1[nH]c2ccccc2c1NC(=O)CN1CCC(C(N)=O)(N2CCCCC2)CC1	-35.1
CCOC(=O)N1CCC(NC(=O)c2ccc3c(Cl)c4c(nc3c2)CCCC4)CC1	-36.6
Cc1c(C)c2ccc(OCC(=O)N3CCC(C(=O)O)CC3)cc2oc1=O	-6.41
c1ccc2oc(-c3[nH]ncc3CN3CCSCC3)cc2c1	-5.92
CN(C)c1ccc(/C=C(\NC(=O)c2ccccc2)C(=O)NCc2ccncc2)cc1	-12.8
C=CC(C)(C)c1[nH]cnc1/C=C1\NC(=O)C(C(C)C)NC1=O (centres unmarked)	3.54
O=C(O)COc1ccccc1/C=C1\SC(=S)N(c2cccnc2)C1=O	-10.1
O=C(CSc1nc2ccccc2c(=O)n1-c1ccccc1Cl)Nc1cccc(S(=O)(=O)N2CCOCC2)c1	-6.76
CCn1cc(C(=O)NCCC(C)C)c(=O)c2cc(S(=O)(=O)N3CCCCC3)ccc21	-7.53
Cc1cc(C(=O)NCCCN2CCOCC2)n(-c2ccccc2)n1	19.3
Cc1cccc(-n2c(C)nc3c(cnn3-c3ccc(F)cc3)c2=O)c1	-12.6
Cl.NCC(c1ccccc1)(c1ccccc1)c1ccccc1	-15.5
CC(OC(=O)CCCC(=O)Nc1ccc(F)cc1)C(=O)c1ccccc1 (centres unmarked)	-5.79
CC(=O)c1cccc(NC(=O)CCN2C(=O)C3CC=CCC3C2=O)c1 (centres unmarked)	5.49
Cc1cc(C)c(NC(=O)COC(=O)C2CCCCC2)c(C)c1	4.87
COc1ccc(NC(=O)CSc2nnc(-c3ccco3)c(-c3ccco3)n2)cc1OC	-29.4
CC(C)CCn1c(=O)c2ccccc2n2c(CN3CCOCC3)nnc12	-11.9
O=C(NC1CCN(Cc2ccccc2)CC1)c1ccc2c(c1)OCCCO2	-37.1
O=C(NNS(=O)(=O)c1ccc(C(F)(F)F)cc1)c1cnn(-c2ccccc2)c1C(F)(F)F	11.5

Structure (SMILES)	hERG current change (%, negative = inhibition) at 10uM [%]
COc1ccc(C(=O)/C=C/c2cc(OC)c(O)c(OC)c2)c(F)c1	-52.3
Cc1cc(/C=C(/C#N)C(=O)Nc2ccc(Cl)cc2)c(C)n1-c1cccnc1	-67.5
COC(=O)c1cc(C(=O)OC)cc(-n2c(C)cc(C(=O)CC#N)c2C)c1	-31.2
C/C=C/c1ccc(OCCCCN(C)Cc2ccccc2)c(OC)c1.O=C(O)C(=O)O	-79.4
Nc1c(Cl)cc(C(=O)c2c3ccc(C(F)(F)F)cc3[n+]([O-])n2CCC[NH3+])cc1Cl.[Cl-]	-57.6
O=C(O)CCCN1C(=O)C2C3c4ccccc4C(c4ccccc43)[C@@H]2C1=O (some centres unmarked)	13
OC1(c2ccc3c(c2)OCO3)CCN(Cc2ccc(F)cc2)CC1	-51.4
CCn1cc(CN2CCC(n3nccc3NC(=O)c3cccc(F)c3)CC2)c(C)n1	-2.72
CCc1ccccc1NC(=S)N(CCCN1CCOCC1)Cc1ccccn1	-25.8
OCC#CC[N+]1(CC#Cc2ccccc2)CCCC1.[Br-]	14.5
COC(=O)Cn1cc(/C=C/c2cc[n+](C)cc2)c2ccccc21.[I-]	5.7
COc1cccc(/C=N/NC(=O)c2nc(-c3ccccc3)cc(-c3ccccc3)n2)c1O	-9.46
COc1ccc(-c2nnc(OCc3nc4ccccc4n3C)c3ccccc23)cc1	-40.2
CCc1nn(C(C)C(=O)NCCN2CCCCCC2)c(=O)c2cc3occc3n12 (centres unmarked)	6.27
Cc1ccc(NC(=O)CSc2nc3ccccc3c(=O)n2CCCN2CCCCC2)cc1C	-71.9
Cc1nn(-c2cc(N3CCOCC3)ccc2[N+](=O)[O-])c(=O)c2ccccc12	-4.66
CC1CN(Cc2ccccc2)c2nc3c(c(=O)n(CC(N)=O)c(=O)n3C)n2C1 (centres unmarked)	14.5
COc1ccc(N2CCN(C(=O)C3CCN(S(=O)(=O)c4c(C)noc4/C=C/N(C)C)CC3)CC2)cc1	-53.8
CC(C)N1CCN(Cc2cccc3nonc23)CC1CCO (centres unmarked)	1.05
CCC1CCC(N2CCN(c3cccc(OC)c3)CC2)CC1 (centres unmarked)	-33.7
CSc1ccc(CNc2ncc(-c3cccc([N+](=O)[O-])c3)n2C)cc1.O=C(O)C(=O)O	-66.4
CC(C)(C)NC(=O)c1ccc(COCC(F)(F)F)o1	-4.16
CSCC[C@H](NC(=O)OC(C)(C)C)c1nnc(SCc2cccc(F)c2)o1	-30.3

Structure (SMILES)	hERG current change (%, negative = inhibition) at 10uM [%]
Cc1ccc(C)c(NC(=O)CN2C(=O)COc3ccc(S(=O)(=O)N4CCCC4)cc32)c1	-0.517
COc1ccc(C(O)C(C)NC(C)C(O)c2ccc(OC)cc2)cc1 (centres unmarked)	4.3
Cc1c(C(=O)N2CCCc3ccccc32)oc2ccc(S(=O)(=O)N3CCOCC3)cc12	-44.2
O=C(O)CC1Sc2nnc(COc3ccc(Cl)cc3)n2N=C1c1ccccc1 (centres unmarked)	21.2
Cc1ccc2oc3nc(C)c(C(=O)Nc4cccc(C(F)(F)F)c4)cc3c(=O)c2c1	6.48
Cc1ccc(C(=O)N/C(=C/c2ccccc2F)C(=O)NCCCn2ccnc2)cc1	-40.5
O=C(NCc1ccccc1)c1onc(CSc2ccc(F)cc2)c1C(=O)NCc1ccccc1	1.49
CC1Cc2ccccc2N1C(=O)CSc1nn2c(=O)c(C(C)(C)C)nnc2s1 (centres unmarked)	0.00368
O=C(CCN1CCCC1)Nc1cccc(Br)c1	-20.6
O=C(CN1CCCCC1)NCC(=O)Nc1ccc(Br)cc1C(=O)c1ccccc1	-79.1
CN(Cc1ccccc1)C(=O)COC(=O)c1cc([N+](=O)[O-])ccc1N1CCOCC1	-56.7
O=C(Nc1ccc(OC(F)F)c(Cl)c1)c1cccc(OC(F)F)c1	-61.7
CC(NC(=O)C(=O)NCCN1CCN(C(=O)c2ccccc2Br)CC1)c1ccccc1 (centres unmarked)	6.37
COc1ccc(S(=O)(=O)Cc2ccc(C(=O)N3CCN(c4ccccn4)CC3)o2)cc1	-27.9
CCOC(=O)c1c(NC(=S)Nc2ccc(OC)cc2)sc2c1CCC2	14
CCOc1ccc2[nH]c3c(N4CCc5ccccc5C4)ncnc3c2c1	5.49
COc1ccc(OCCCC(=O)NCCc2ccccc2)cc1	-7.79
CC1(C)CN(c2cccc(Br)c2)C1=O	7.96
COC(=O)[C@H]1C[C@@H]1[C@H](NC(=O)c1cc(C)on1)c1ccccc1	10.3
COc1ccc(CN(C)CC(=O)Nc2ccc(SC(F)F)cc2)cc1OC	-76.2
CC(CC(=O)N1CCN(c2ccccc2)CC1)S(=O)(=O)c1ccc2c(c1)NC(=O)CS2 (centres unmarked)	-34.6
Cl.N=c1c2c(n(Cc3ccc(Cl)cc3)c3c1CCC3)CCC2	-2.06
CCn1cc(CN2CCCC(CO)(Cc3cccc(Cl)c3)C2)cn1 (centres unmarked)	-10.8

Structure (SMILES)	hERG current change (%, negative = inhibition) at 10uM [%]
CCc1c(C)nc(N)n2c(SCC(=O)Nc3ccccc3)nnc12	12.5
CCN(CC)S(=O)(=O)c1ccc(C)c(NC(=O)COC(=O)CNC(=O)c2ccc(C(C)(C)C)cc2)c1	7.12
CCNC(=S)N1CCN(CC(=O)Nc2ccc(OC)cc2)CC1	-34.3
CCOc1ccc(OCC)c(NC(=O)C2CCCN(S(=O)(=O)c3c(C)n[nH]c3C)C2)c1 (centres unmarked)	8.8
COCC1CCCCN1Cc1cn[nH]c1-c1ccc2cc(OC)ccc2c1 (centres unmarked)	-70.2
COc1ccc(C2/C=C\CN(C(=O)Nc3ccc(C(F)(F)F)cc3)CC(=O)N2Cc2ccc(F)cc2)cc1 (centres unmarked)	6.55
COc1ccccc1CCC(=O)Nc1cc(S(=O)(=O)N2CCCCC2)ccc1N1CCN(C)CC1	-26.5
CC(C)Sc1nnc([C@@H]2CCCN2C(=O)OC(C)(C)C)o1	14.7
Cc1c(C)c2cc3c(C)coc3cc2oc1=O	10.5
COc1cccc(CN2CCN(Cc3ccc(OC)c(OC)c3)CC2CCO)c1 (centres unmarked)	-27.2
CC(=O)c1ccc(NC(=O)C(C)N(C)CC(=O)Nc2cccc(F)c2)cc1 (centres unmarked)	-17.3
Cc1ccc(C)c(S(=O)(=O)Nc2ccc(C(N)=O)cc2)c1	14.9
COc1ccnc2c1c(=O)n(Cc1ccc(F)cc1)c(=O)n2C	-6.22
Cc1ccc(OCCOC(=O)c2nc3nccc(C)n3n2)cc1	-18.4
Cc1onc(-c2ccccc2Cl)c1C(=O)Nc1ccc(-c2cn3cccnc3n2)cc1	26
O=C(NCc1nc2ccccc2[nH]1)C1=C[C@@H](c2ccc(Br)cc2)C[C@@H](OCCCCO)O1	-65.9
O=C(NCCCN1CCN(CCCNC(=O)c2cccc(Cl)c2)CC1)c1cccc(Cl)c1	-74.4
CCC(=O)N(CCC(Cc1ccccc1)c1ccco1)Cc1ccco1 (centres unmarked)	-1.81
CCCn1nnnc1SCC(=O)Nc1sc(C)c(C)c1C#N	0.801
O=C(CSCc1cccc(CSCC(=O)Nc2ccccc2)n1)Nc1ccccc1	-67
O=C(Nc1c2c(nn1-c1ccccc1)CS(=O)C2)c1ccco1 (centres unmarked)	7.5
c1ccc(CC2CCN(Cc3nc(-c4ccccc4)no3)CC2)cc1	-8.93
CC(C)(C)NC(=O)CSc1nnc(-c2ccco2)n1Cc1ccco1	-5.83
